# Marburg entry inh: qHTS for inhibitors of binding or entry into cells for Marburg Virus; Marburg virus pseudotyped entry inhibition, cell reporter; actives 1.8% (n = 300,000); Potency, µM (doses to about 37.8 µM), for the others: at the top dose activity change, negative = inhibition, usual class: inhibitors; AID 540276, 2011; calls by dose curve; tested in HEK293 cells; also: potency is read from the fitted curve at half-maximal effect; % is scaled to controls: 0 for no effect and ±100 for the full control effect
# Lassa entry inh: qHTS for Inhibitors of binding or entry into cells for Lassa Virus; Lassa virus pseudotype entry inhibition, cell reporter; Potency, µM (doses to about 37.9 µM), without a hit: at the top dose activity change, negative = inhibition, hits mostly inhibitors; actives 1.2% (n = 300,000); calls by dose curve; tested in HEK293 cells; also: potency is read from the fitted curve at half-maximal effect; % is scaled to controls: 0 for no effect and ±100 for the full control effect; nearly all actives have a fitted effect of over 50% in size
# Cycloheximide cs: Cycloheximide Counterscreen for Small Molecule Inhibitors of Shiga Toxin; cell reporter, cycloheximide protein synthesis inhibition counterscreen; max response, %; actives 12% (n = 300,000); AID 2314, 2010; in the data active = max response mostly above about 13%, no sharp cut-off; inactive = mostly below about 14%; also: read at 38.3 µM for the half of the compounds with a filed dose; 0% is about no effect
# Vaccinia mCherry: qHTS for Stage-Specific Inhibitors of Vaccinia Orthopoxvirus: mCherry Reporter Primary qHTS; Vaccinia virus mCherry reporter infection, fluorescence; Potency, µM (highest dose often 36.5 µM), for inactives: at the top dose activity change, negative = inhibition, hits mostly inhibitors; actives 0.63% (n = 310,000); AID 720579, 2013; calls by dose curve; tested in A549 cells; also: potency is read from the fitted curve at half-maximal effect; % is scaled to controls: 0 for no effect and ±100 for the full control effect; nearly all actives have a fitted effect of over 35% in size
# Shiga toxin inh: A qHTS for Small Molecule Inhibitors of Shiga Toxin; inhibition, % at 38.7 µM; actives 9.2% (n = 290,000); Vero cells, Shiga toxin protein synthesis inhibition reporter; AID 2315, 2010; in the data active = inhibition mostly above about 28%, no sharp cut-off; inactive = mostly below about 43%; also: 0% is about no effect
# VACV Venus inh: qHTS for Stage-Specific Inhibitors of Vaccinia Orthopoxvirus: Venus Reporter Primary qHTS. Vaccinia virus Venus reporter expression, fluorescence. actives 0.46% (n = 330,000). Potency, µM (top dose mostly 36.5 µM), inactives show top-dose activity change, negative = inhibition, most hits filed as inhibitors; calls by dose curve; tested in A549 cells; also: potency is read from the fitted curve at half-maximal effect; % is scaled to controls: 0 for no effect and ±100 for the full control effect; nearly all actives have a fitted effect of over 30% in size
# Numbers without * were called inactive; i = inactive; ? = inconclusive; · = not tested or not shown; [ ] = dose if it differs, or a comment. Shown is part of a subset that was picked to be rich in hits.
SMILES,Marburg entry inh,Lassa entry inh,Cycloheximide cs,Vaccinia mCherry,Shiga toxin inh,VACV Venus inh
CS/C(N)=N/S(=O)(=O)c1ccc(NC(C)=O)cc1,·,·,-4,i,32,-5%
CCOc1ccc(N(CC(=O)Nc2cccnc2)S(C)(=O)=O)cc1,-16%[46.1 µM],-5%[46.1 µM],-5,i,-18,-16%
CC(=O)c1c(C)[nH]c(C(=O)Nc2ccc(F)c(F)c2F)c1C,?,13%,6,i,71*,-19%
Oc1cc(NCc2cccnc2)ccc1-c1nc2ccccc2o1,?,?,53*,-15%,84*,?
COc1ccc(C(=O)N/N=C/c2ccc(SC)cc2)cc1,?,?,19*,i,38,-3%
COc1ccc(/C=C2\N=C3CCCCCN3C2=O)cc1,?,?,41*,i,76*,-9%
CC(=O)c1c(C)[nH]c(C(=O)Nc2ccc(Cl)cc2)c1C,?,?,41*,-23%,62*,?
Cc1cc(C(=O)CS(=O)(=O)c2ccc(F)cc2)cc(C)c1OC(=O)N(C)C,?,?,44*,-30%,89*,-26%
CC1=C(c2ccc(C)cc2)S(=O)(=O)N(Cc2ccc(C(=O)Nc3ccc(C)c(F)c3)cc2)C1=O,·,?,·,-6%,·,-16%
O=C(COc1ccc(Cl)cc1)NCCNC(=O)c1cnccn1,9%[46.1 µM],·,-2,5%,-8,-13%
O=C(N/N=C/C=C/c1ccccc1[N+](=O)[O-])c1ccncc1,-7%[46.1 µM],0%[46.1 µM],-4,-5%,6,-10%
O=C1CC(c2ccc3c(c2)OCCO3)Oc2ccc([N+](=O)[O-])cc21 (stereo unspecified),·,·,46*,·,88*,·
CCOC(=O)c1cc2sccc2n1CC(=O)Nc1ccc2c(c1)OCCO2,?,8%,18*,-22%,45,-8%
COCCNC(=S)NNc1cccc(C(=O)O)c1,3%,?,18,i,66*,-3%
CCCOc1ccc(C(=O)NCC(C)(C)N2CCOCC2)cc1,8%[46.1 µM],-26%,-1,i,-9,-4%
C=CCc1ccccc1OCC(O)CN(C(C)C)C(C)C (stereo unspecified),6.3µM*,?,-4,-7%,-3,-19%
O=C(CCOc1ccccc1)Nc1ccnn1C1CCN(Cc2ccc(F)cc2)CC1,-17%,-29%,-1,-21%,-9,?
CCN(CC)c1ccc(/C=C/C2=C3C=CC=CC3NC=C2)cc1 (stereo unspecified),·,·,·,38%,·,38%
O=C(NCc1ccco1)c1cccc(-c2nnc(-c3ccccc3)o2)c1,?,?,22*,·,49*,-30%
CC1CCCC(C)N1C(=O)CSc1nc2ccccc2s1 (stereo unspecified),6%,?,35*,·,126*,·
O=C(NN=Cc1ccc2c(c1)OCO2)c1ccncc1,21%,35%,·,-17%,·,-12%
Cc1c(NC(=O)COC(=O)c2ccc(S(=O)(=O)N3CCOCC3)cc2)c(=O)n(-c2ccccc2)n1C,?,0%,9,i,-12,13%
CC1CCN(C(c2ccccc2)c2sc3nc(-c4ccco4)nn3c2O)CC1 (stereo unspecified),·,-22%[46.1 µM],·,-24%,·,-18%
CCOc1ccc2nc(SCC(=O)c3ccc(Cl)s3)sc2c1,14%,12%,0,i,-2,0%
CC(Oc1ccc(Cl)cc1Cl)C(=O)NC(=S)N1CCc2ccccc21 (stereo unspecified),15%,16%,4,-16%,12,-21%
SMILES,Marburg entry inh,Lassa entry inh,Cycloheximide cs,Vaccinia mCherry,Shiga toxin inh,VACV Venus inh
N/C(CN1CCCC1=O)=N\OC(=O)c1ccccc1Cl,?,-4%,26*,·,16,·
CC(=O)OC(C)(C)C1Cc2cc3ccc(=O)oc3cc2O1 (stereo unspecified),·,·,23,-5%,45*,5%
O=C1C2C3C=CC(CC3)C2C(=O)N1c1cccc(C(F)(F)F)c1 (stereo unspecified),2%,24%,-3,i,-2,-10%
Cc1ccc(-n2nnnc2SCC(=O)Nc2sccc2C#N)cc1,15%,1%,-2,-21%,20,-3%
COCCn1c(SCC(=O)c2c(N)n(C)c(=O)n(C)c2=O)nc2ccccc21,-3%[46.1 µM],·,-2,-9%,-16,-3%
CSCC(=O)N1CCCC(CNC(=O)c2ccc(-c3ccccc3)cc2)C1 (stereo unspecified),-1%[46.1 µM],-2%,12*,-12%,22,-19%
O=C(c1cc(-c2ccccc2)on1)N1CCCC1,?,?,30*,-2%,149*,-16%
O=c1cc(-c2cccc(O)c2)oc2ccc(O)cc12,·,·,·,-9%,·,-18%
COc1ccc(OC)c(NC(=O)c2cc3sccc3n2C)c1,-3%,5%,6,·,29,·
c1cncc(-c2csc(NCc3ccco3)n2)c1,?,0%,32*,-4%,38*,-17%
CC(C)NS(=O)(=O)c1cc(C(F)(F)F)ccc1/C=C/C(=O)O,·,·,·,-19%,·,-9%
Cc1c(Cl)cccc1NC(=O)COC(=O)c1c2c(nc3ccccc13)CCN(Cc1ccccc1)C2,2.6µM*,?,1,11µM*,8,?
Cc1ccc(NC(=O)c2ncn(CCCN[C@H](C)c3cccc4ccccc34)n2)cc1C,0%,·,·,-17%,·,-24%
Cc1nn(C)cc1/C=N/NC(=O)CSc1ccccn1,-22%,?,7,-7%,27,0%
COc1cccc(-n2c(=O)c3c4c(sc3n(Cc3ccccc3C#N)c2=O)CCCC4)c1,-16%[46.1 µM],4%[46.1 µM],·,-6%,·,2%
Cc1ccccc1C1(CC(=O)N2CCCCC2C)CC(=O)N(Cc2cccnc2)C1=O (stereo unspecified),·,·,·,-10%,·,3%
COc1cccc(CNC(=O)CSc2nc3ccccc3nc2Cc2ccccc2)c1,·,-18%[46.1 µM],·,-25%,·,?
NC(=O)c1ccccc1NC(=S)NC(=O)CCc1ccccc1,?,?,-2,-8%,17,?
CC(=O)Nc1ccn(-c2ccccc2)n1,?,9%,31*,-11%,52*,-3%
COC(=O)c1sccc1NC(=O)Nc1ccc(OC)c(OC)c1,·,·,12,·,-6,·
Cn1c(NC[C@@H](O)c2ccccc2)nc2c1c(=O)n(Cc1ccc(Cl)cc1)c(=O)n2C,-7%,·,·,·,·,·
CCOC(=O)CC(=O)c1[nH]c(C)c(C(=O)OCC)c1C,-2%[46.1 µM],-4%[46.1 µM],26*,-6%,46,-10%
COc1ccccc1CN1CC(C(=O)N(C)Cc2ccc(C)o2)CCC1=O (stereo unspecified),·,·,22*,·,98,·
C=CCN=C1S/C(=C\c2ccc(Cl)cc2)C(=O)N1CC=C,0%[46.1 µM],-8%[46.1 µM],13,0%,49*,-8%
CC(C)Cc1nnc(NC(=O)Nc2ccccc2)s1,?,?,46*,?,57*,?

# Screens (PubChem)
